Measured values taken from PubChem BioAssay (NCI).
Compounds without any hit were thinned out: in the full panel of roughly 83,000, 20% have a hit.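 Method: cells in 96-well plates; compound added at one concentration; 48 h incubation; percent growth measured; values under 10 scored active.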 Unmarked numbers belong to inactive results. The source made the active and inactive calls.

Legend:
Experiment in all cases: NCI-60 one-dose screen, 48 h (100 = growth as untreated, 0 = no growth, -100 = all killed)
[1] = test system: RPMI-8226 leukemia; details: 10 µM unless noted
[2] = test system: OVCAR-5 ovarian; details: 10 µM unless noted
[3] = test system: OVCAR-4 ovarian; details: 10 µM unless noted
[4] = test system: SK-OV-3 ovarian; details: 10 µM unless noted
[5] = test system: IGROV1 ovarian; details: 10 µM unless noted
[6] = test system: OVCAR-3 ovarian; details: 10 µM unless noted
[7] = test system: HS 578T breast; details: 10 µM
[8] = test system: NCI/ADR-RES ovarian; details: 10 µM unless noted
[9] = test system: OVCAR-8 ovarian; details: 10 µM unless noted

Row | SMILES | growth [1] | growth [2] | growth [3] | growth [4] | growth [5] | growth [6] | growth [7] | growth [8] | growth [9]
1 | O=c1cc(-c2ccc3c(c2)OCCO3)oc2cc(Cl)ccc12 | 28.8% | 32.8% | -12.5% (active) | 2.04% (active) | -9.4% (active) | -40.2% (active) | 41.2% | 38.2% | 
2 | CC(=O)OC1Oc2ccccc2-c2oc3nc(=N)n(C)c-3cc21 (configuration not stated) |  | 107% | 104% | 104% | 102% |  | 143% | 96% | 98.6%
3 | CC(=O)OC1Oc2cc(C)c(C)cc2-c2oc(=O)c(-c3ccc(F)cc3)cc21 (configuration not stated) |  | 86.2% | 73.2% | 79.1% | 54.4% |  | 60.5% | 28.5% | 81.9%
4 | N#Cc1c(N)n(C2OC(CO)C(O)C2O)c2ncnc(N)c12 (configuration not stated) |  | -11.4% (active) | 0.621% (active) | -0.358% (active) | -63% (active) | -62.1% (active) | -19.2% (active) | -7.81% (active) | -13.1% (active)
5 | CCOc1c(C#N)c2c(N)ncnc2n1C1OC(CO)C(O)C1O (configuration not stated) |  | 83.6% | 56.1% | 52.9% | -57.7% (active) | -41.4% (active) | 50.9% | 62.4% | 
6 | Cc1cc(O)ccc1C1=NN(c2ccc(S(N)(=O)=O)cc2)C(=O)CC1 |  | 93% | 59.2% | 64.9% | -9.76% (active) |  | 18.8% | 22.4% | 50.1%
7 | CCCCCCCCCCCCCCCC1=NCC[N+]1(CCO)CCO |  | 43.1% | 61.4% | 95.1% | -16% (active) | 86.6% | 75.2% | 71.1% | 37%
8 | c1ccc2c(c1)cnc1ccccc12 |  | 92.2% | 96.3% | 96.1% | 121% |  | 100% | 101% | 97.5%
9 | C=CCN(CCOC(=O)c1ccc([N+](=O)[O-])cc1)CCOC(=O)c1ccc([N+](=O)[O-])cc1 | 94.3% | 102% | 99.5% | 99.2% | 88.1% | 104% | 101% | 96.8% | 
10 | Oc1ccc(CCCCCCc2ccc(O)cc2)cc1 |  | 86.1% | 50% | 71.5% | 60.4% | 83.1% | 103% | 33.3% | 44.1%
11 | CC(=O)OC1Oc2cc(C)c(C)cc2-c2oc(=O)c(-c3cc4ccccc4oc3=O)cc21 (configuration not stated) |  | 97.6% | 97.2% | 89.4% | 73.8% |  | 423% | 94.7% | 101%
12 | CCOC(=O)C(=CNc1ccccc1Cl)C(=O)OCC |  | 100% | 91.7% | 113% | 91.1% |  | 129% | 91.4% | 91.4%
13 | C=CCn1c(SCC(=O)Nc2ccc(/C(C)=N\O)cc2)nnc1-c1cc(-c2ccccc2)nc2ccccc12 |  | 85.8% | 75% | 79.6% | 0.364% (active) | 58.3% | 85.8% | 52.8% | 53.5%
14 | O=C(C(=O)c1cccnc1)c1cccnc1 |  | 100% | 101% | 136% | 31% | 87.7% | 99% | 97.5% | 82.6%
15 | COc1cccc(OCC(O)CN2CCN(c3ccccc3)CC2)c1 (configuration not stated) |  | 105% | 97.4% | 106% | 107% | 112% | 117% | 100% | 103%
16 | Cc1ccc2nc(CN(CCN(Cc3nc4ccc(C)cc4[nH]3)Cc3nc4ccc(C)cc4[nH]3)Cc3nc4ccc(C)cc4[nH]3)[nH]c2c1 |  | -67.8% (active) | -99.2% (active) | -94.6% (active) | -95.2% (active) | -94.4% (active) | -74.1% (active) | -72.5% (active) | -71.8% (active)

Row | SMILES | growth [1] | growth [2] | growth [3] | growth [4] | growth [5] | growth [6] | growth [7] | growth [8] | growth [9]
17 | COc1ccc(-c2cnc3ccnn3c2-c2cc(OC)c(OC)c(OC)c2)cc1 | 23.9% | 66.1% | 75.4% | 32% | 62.3% | -37.9% (active) | 16.7% | 27.4% | 
18 | F | 22.4% [6.87 mM] | 10.6% [6.87 mM] | 76.2% [6.87 mM] | 8.2% [6.87 mM] (active) | 53.5% [6.87 mM] | 71.5% [6.87 mM] |  | 8.42% [6.87 mM] (active) | 30% [6.87 mM]
19 | CCCCCCCCCC1=NC(C)(C)CN1C(C)(C)CO |  | 88.3% | 117% | 124% | 72.1% | 86.1% | 100% | 95.7% | 102%
20 | O=[N+]([O-])c1cc(F)c2cccnc2c1O |  | 105% | 102% | 97.4% | 3.74% (active) | 111% | 105% | 92.9% | 
21 | O=C1C2=C(C(=O)c3c(O)ccc(O)c31)N(c1ccc(N3CCOCC3)nc1)Cc1ccccc1O2 | -20.6% (active) | -45.2% (active) | -97.8% (active) | 15.2% | -70.5% (active) | -97.3% (active) | 27.5% | 5.43% (active) | 
22 | O=C(Nc1ccc(Oc2ccc(NC(=O)Nc3ccccc3Cl)cc2)cc1)Nc1ccccc1Cl |  | 101% | 29.7% | 76.5% | -62.3% (active) | -38.3% (active) | 34.5% | 70.3% | 56.1%
23 | COc1cc(/C=C/c2ccc3c(Br)cc(Br)c(O)c3n2)ccc1O |  | 63.2% | 17.4% | 58.2% | -44.8% (active) | 1.97% (active) | 3.67% (active) | 6.88% (active) | 17.5%
24 | CC(OC(=O)Nc1cccc(Cl)c1)C(=O)O (configuration not stated) |  | 89.1% | 98.6% | 99.1% | 104% | 96.3% | 96.4% | 96.8% | 95.3%
25 | Cc1ccc(O)c(Cc2ccccc2)c1 |  | 104% | 108% | 110% | 132% | 100% | 91.3% | 99.7% | 
26 | Cc1nc2n[nH]c(N)c2nc1C | 106% | 102% | 106% | 104% | 97.9% | 104% | 114% | 103% | 
27 | Clc1ccc2c(c1)-n1cccc1C(c1ccc3ccccc3c1)=NC2 |  | 98.4% | 84.2% | 94.5% | 61.4% | 86.1% | 110% | 77.8% | 102%
28 | CC1=C(C(=O)Nc2ccc(F)cc2)C(c2ccccc2)C2=C(CC(C)(C)CC2=O)N1 (configuration not stated) | 41.3% | 90.7% | 58.7% | 97.2% | 84.3% | 70% | 82.5% | 79.7% | 
29 | O=C(/C=C/c1cc([N+](=O)[O-])ccc1Cl)c1ccccc1 | 20.9% | 96.1% | 97.2% | 95.4% | 70.5% | 102% | 98.6% | 93.6% | 
30 | CO[C@@]12[C@@H]3NC3CN1C1=C(C(=O)C(N)=C(C)C1=O)[C@@H]2COC(N)=O (some centres not stated) |  | 45.7% |  | 5.63% (active) | 33.1% |  | 70.9% | 51.4% | 15.8%
31 | CCCCCNCCCCCNc1cc(OC)cc2cccnc12 |  | 87.2% | 37.1% | 91.2% | 98.3% | 75.6% | 102% | 88.6% | 101%
